Reference: PubChem BioAssay (EPA / NIEHS)
Active and inactive are the calls of the source. Rule for the calls: active = hit-call score of the fitted dose curve at least 0.9, where 1 is the maximum; inactive = score below 0.9.

Tests used:
[1] = ATG_CRE_CIS: Attagene CIS-FACTORIAL HepG2 Assay for human cAMP Responsive Element (CRE) binding protein 3 (AID 2282926); settings: HepG2 CRE cis-reporter, Attagene multiplexed mRNA; actives raise or lower the signal
Method in brief: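 HepG2 cells transiently transfected with a multiplexed reporter library (CRE-driven unit among them) were dosed for 24 h. Reporter mRNA was quantified by RT-PCR, fluorescent labelling, HpaI digestion and capillary electrophoresis, with bidirectional fitting against DMSO baseline.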

[2] = target: CCAAT/enhancer-binding protein beta (Homo sapiens) (UniProt P17676); test: ATG_C_EBP_CIS: Attagene CIS-FACTORIAL HepG2 Assay for human CCAAT/Enhancer Binding Protein (C/EBP) beta (AID 2282927); settings: HepG2 Attagene cis-factorial transcription factor reporter; actives raise or lower the signal
Method in brief: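 HepG2 transiently transfected with multiplexed reporter units under cis-regulatory promoters reporting endogenous C/EBPb activity. After 24 h exposure, reporter mRNA assayed by RT-PCR, fluorescent labelling, HpaI digestion and capillary electrophoresis; bidirectional fitting versus DMSO.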

[3] = ATG_CMV_CIS: Attagene CIS-FACTORIAL HepG2 Assay for human CMV (Internal Marker) (AID 2282928); settings: HepG2 CMV promoter reporter, transcription factor profiling; actives raise or lower the signal;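 note: endpoint acts as a background internal control marker rather than a target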
Method in brief: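 HepG2 cells transiently transfected with multiple cis-regulated reporter units; 24 h compound exposure. Reporter mRNA quantified by RT-PCR, 6-FAM primer-extension labeling, HpaI digestion and capillary electrophoresis; bidirectional fitting against DMSO baseline.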

[4] = ATG_DR4_LXR_CIS: Attagene CIS-FACTORIAL HepG2 Assay for human Liver X Receptor (LXR), DR4 submotif (AID 2282929); settings: HepG2 Attagene DR4 cis-reporter, mRNA transcription; actives raise or lower the signal
Method in brief: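 Total RNA from 24 h-treated, MRTU-transfected HepG2 cells underwent reverse transcription, PCR, fluorescent primer extension and restriction digestion before capillary electrophoresis. Both increases and decreases in reporter signal were fitted against DMSO.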

[5] = ATG_AP_1_CIS: Attagene CIS-FACTORIAL HepG2 Assay for human Activator Protein 1 (AP-1) (AID 2282931); settings: HepG2 Attagene cis-factorial AP-1 reporter mRNA; actives raise or lower the signal
Method in brief: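 HepG2, transient cis-reporter transfection; 24 h; readout RT-PCR/CE fluorescence; DMSO baseline, gain and loss fitted.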

[6] = ATG_AP_2_CIS: Attagene CIS-FACTORIAL HepG2 Assay for human Activator Protein 2 (AP-2) (AID 2282932); settings: HepG2 AP-2 cis-reporter, Attagene transcription factor profiling; actives raise or lower the signal
Method in brief: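 HepG2 cells transiently transfected with cis-element reporter units and exposed for 24 h. Reporter mRNA measured by RT-PCR, FAM labelling, HpaI digestion and capillary electrophoresis. Changes in either direction fitted relative to DMSO.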

[7] = ATG_BRE_CIS: Attagene CIS-FACTORIAL HepG2 Assay for human Bone Morphogenetic Protein (BMP) Response Element (BRE) (AID 2282933); settings: HepG2 BMP response element reporter, Attagene transcription factor profiling; actives raise or lower the signal
Method in brief: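 Fluorescence-labelled reporter cDNA fragments, separated by capillary electrophoresis, gave the signal for this component of a 52-readout multiplex. HepG2 cells were transfected, exposed to chemicals for 24 h, and compared with DMSO using bidirectional fitting.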

[8] = target: Retinoic acid receptor alpha (Homo sapiens) (UniProt P10276); test: ATG_DR5_RAR_CIS: Attagene CIS-FACTORIAL HepG2 Assay for human Retinoic Acid Receptor Alpha (RARE), DR5 submotif (AID 2282934); settings: HepG2 Attagene cis-factorial RARE DR5 reporter, mRNA; actives raise or lower the signal
Method in brief: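 HepG2 cells transiently transfected with multiplexed reporter units; DR5 cis-element drives reporter through endogenous transcription factors. After 24 h dosing, reporter mRNA quantified by RT-PCR, fluorescent labeling, HpaI digestion and capillary electrophoresis; bidirectional fitting versus DMSO.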

[9] = target: Transcription factor E2F1 (Homo sapiens) (UniProt Q01094); test: ATG_E2F_CIS: Attagene CIS-FACTORIAL HepG2 Assay for human E2F Transcription Factor 1 (AID 2282935); settings: HepG2 Attagene cis-reporter, E2F reporter RNA transcripts; actives raise or lower the signal
Method in brief: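 Endogenous E2F1 activity read through cis-promoter reporter units transfected into HepG2. After 24 h compound treatment, reporter mRNA measured by RT-PCR, HpaI digestion and capillary electrophoresis. Bidirectional fit versus DMSO.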

Retinoic acid receptor alpha (Homo sapiens), sequence (P10276 whole entry, looked up): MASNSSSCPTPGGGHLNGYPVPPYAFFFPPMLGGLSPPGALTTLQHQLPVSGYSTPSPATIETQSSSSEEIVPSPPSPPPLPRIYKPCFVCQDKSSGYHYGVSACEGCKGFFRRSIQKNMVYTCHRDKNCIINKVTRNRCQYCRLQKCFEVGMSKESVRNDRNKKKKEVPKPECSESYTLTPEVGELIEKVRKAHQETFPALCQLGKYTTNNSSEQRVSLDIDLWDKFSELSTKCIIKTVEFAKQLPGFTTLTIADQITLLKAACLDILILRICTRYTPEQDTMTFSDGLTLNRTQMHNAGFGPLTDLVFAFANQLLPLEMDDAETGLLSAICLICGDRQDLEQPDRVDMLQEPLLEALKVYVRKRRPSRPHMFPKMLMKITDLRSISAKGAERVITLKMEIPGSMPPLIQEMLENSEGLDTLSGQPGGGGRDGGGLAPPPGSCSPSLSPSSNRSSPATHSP
CCAAT/enhancer-binding protein beta (Homo sapiens), sequence (P17676 whole entry, looked up): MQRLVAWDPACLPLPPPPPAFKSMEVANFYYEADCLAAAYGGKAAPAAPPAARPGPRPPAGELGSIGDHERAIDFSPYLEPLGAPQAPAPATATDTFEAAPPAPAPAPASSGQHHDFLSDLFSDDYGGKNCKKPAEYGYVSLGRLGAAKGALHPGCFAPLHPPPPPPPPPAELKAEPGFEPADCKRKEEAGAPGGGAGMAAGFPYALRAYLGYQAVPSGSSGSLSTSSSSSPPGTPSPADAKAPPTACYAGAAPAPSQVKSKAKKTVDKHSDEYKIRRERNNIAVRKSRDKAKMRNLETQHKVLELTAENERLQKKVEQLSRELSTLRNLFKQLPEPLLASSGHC
Transcription factor E2F1 (Homo sapiens), sequence (Q01094 whole entry, looked up): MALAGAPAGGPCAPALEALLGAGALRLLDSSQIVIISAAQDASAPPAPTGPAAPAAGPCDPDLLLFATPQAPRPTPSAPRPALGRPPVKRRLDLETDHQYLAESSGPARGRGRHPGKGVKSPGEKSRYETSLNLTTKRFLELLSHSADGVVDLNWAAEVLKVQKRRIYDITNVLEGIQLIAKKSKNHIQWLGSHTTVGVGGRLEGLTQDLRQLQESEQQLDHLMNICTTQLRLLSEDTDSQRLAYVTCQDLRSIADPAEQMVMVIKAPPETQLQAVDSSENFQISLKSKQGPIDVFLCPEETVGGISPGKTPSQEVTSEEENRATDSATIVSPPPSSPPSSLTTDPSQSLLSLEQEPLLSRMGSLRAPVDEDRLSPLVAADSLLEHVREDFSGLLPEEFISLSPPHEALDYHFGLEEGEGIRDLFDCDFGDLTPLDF

Compound	outcome [1]	outcome [2]	AC50 [3]	outcome [4]	AC50 [5]	outcome [6]	AC50 [7]	outcome [8]	outcome [9]	outcome [3]	outcome [5]	outcome [7]	AC50 [1]	AC50 [4]
S=c1[nH]c2ccccc2s1	inactive	inactive	100 µM (active)	inactive	19.8 µM (active)	inactive	7.98 µM (active)	inactive	inactive					
O=C(Oc1ccccc1)c1cccc(C(=O)Oc2ccccc2)c1	inactive	inactive		inactive		inactive		inactive	inactive	inactive	inactive	inactive		
O=C(NS(=O)(=O)/C=C/c1cccs1)c1ccc(F)cc1Br	inactive	inactive		inactive		inactive		inactive	inactive	inactive	inactive	inactive		
CCCC(=O)O		inactive	44.4 µM (active)	inactive		inactive		inactive	inactive		inactive	inactive	0.0135 µM (active)	
O=C(O)CN(CC(=O)O)CC(=O)O	inactive	inactive		inactive		inactive		inactive	inactive	inactive	inactive	inactive		
CC(=O)OC1CC(C)OC(C)O1 (centres undefined)	inactive	inactive		inactive		inactive		inactive	inactive	inactive	inactive	inactive		
C/C=C/C=C/C(=O)O	inactive	inactive		inactive		inactive			inactive	inactive	inactive	inactive		
CCCCCCCC(=O)OC	inactive	inactive		inactive		inactive			inactive	inactive	inactive	inactive		
Cc1occc(=O)c1O	inactive	inactive		inactive		inactive			inactive	inactive	inactive	inactive		
COC(=O)[C@H]1[C@H]2C[C@@H]3c4[nH]c5cc(OC)ccc5c4CCN3C[C@H]2C[C@@H](OC(=O)c2cc(OC)c(OC)c(OC)c2)[C@@H]1OC		inactive			25.5 µM (active)	inactive			inactive	inactive		inactive	21.9 µM (active)	22.8 µM (active)
CC1(C)C(=O)NC(=O)N1CO	inactive	inactive		inactive		inactive			inactive	inactive	inactive	inactive		
